Measured values from PubChem BioAssay AID1878 (Sanford-Burnham Center for Chemical Genomics, 2009).
In all, about 1,000 compounds went through this assay and about 200 (20%) were called active. Not all results are given here. Measured potencies and affinities stand elsewhere. A number with no mark means an inactive call. Rule as the data show it: active = inhibition above about 55%; inactive = the rest.

Biological target: Dual specificity protein phosphatase 3 (Homo sapiens) (UniProt P51452)
Assay: VHR1 phosphatase inhibitors, biochemical (AID 1878)
Details: recombinant VHR phosphatase, fluorogenic substrate; at 13.3 µM; hits give high values

Chain of Dual specificity protein phosphatase 3 (Homo sapiens) (P51452 whole entry, looked up): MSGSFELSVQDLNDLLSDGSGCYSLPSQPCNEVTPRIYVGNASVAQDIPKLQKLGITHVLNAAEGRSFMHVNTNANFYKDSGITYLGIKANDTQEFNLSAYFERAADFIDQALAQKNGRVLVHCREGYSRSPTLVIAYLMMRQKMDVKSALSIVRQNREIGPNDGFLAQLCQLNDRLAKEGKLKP

Row | SMILES | inhibition
1 | Cn1cc(CN2CCCCC2C(=O)Nc2ccc(-n3cccn3)cc2)cn1 (stereo unspecified) | 10.3%
2 | COc1ccc(NC(=O)NCCN2CCCCC2)cc1 | -10.3%
3 | CCOC(=O)C1(CCc2ccccc2)CCN(CC(O)CO)CC1 (stereo unspecified) | -10.8%
4 | C/C(=N\NC(=O)CNC(=O)c1cccc(F)c1)c1ccc2ccccc2c1 | 1.1%
5 | C[C@]12CCC3=C4CCC(=O)C=C4CC[C@H]3C1CC[C@@H]2O (stereo partly specified) | 14.2%
6 | CC1=CC(=C2C=CC(=O)C=C2)C=C(C)N1C | 4.7%
7 | CCCN1C2CCCC1CC(NC(=O)c1ccccc1OC)C2 (stereo unspecified) | -6.6%
8 | Cc1ccc(/C=N/N(C)C2=NS(=O)(=O)c3ccccc32)cc1 | 21.9%
9 | Cc1cccc(NC(=O)c2cc(-c3ccc(C)c(C)c3O)n[nH]2)c1 | 8.4%
10 | Cc1ccc(NC(=O)CN2C(=O)S/C(=C/c3ccc(-c4cccc(C(=O)O)c4)o3)C2=O)cc1 | 93.9% (active)
11 | O=C(O)CCCCC1CCSS1 (stereo unspecified) | 97.7% (active)
12 | N=C1/C(=C/c2ccc(-c3cccc(C(=O)O)c3)o2)C(=O)N=C2SC=C(c3ccccc3)N12 | 79.5% (active)
13 | CCC1CCCCN1CCCNC(=O)Cn1ncn2nc(-c3ccc(OC)cc3)cc2c1=O (stereo unspecified) | -4%
14 | Cc1cc(Br)c(S(=O)(=O)NCc2cccnc2)cc1C | 5.2%
15 | COc1cccc(COC(=O)C2CCN(C(=O)c3ccccc3C)CC2)c1OC | -4.4%
16 | Cc1cc2nc(/C=C/c3nc4cc(C)c(C)cc4[nH]3)[nH]c2cc1C | 82.4% (active)
17 | CCOC(=O)c1ccc(N/N=C/c2cc(Br)cc([N+](=O)[O-])c2O)cc1 | 27.8%
18 | Cc1ccc2nc(NC(=O)CCCc3nc4ccccc4s3)sc2c1 | -0.6%
19 | COc1ccccc1CN1CC(C(=O)NCc2ccc(C)c(F)c2)CCC1=O (stereo unspecified) | -6.8%
20 | CC(C)OCCCNC(=S)Nc1ccc(S(N)(=O)=O)cc1 | 54.9% (active)
21 | Fc1cccc(/C=N/n2c(C3CCCCC3)n[nH]c2=S)c1 | 0.6%
22 | Nc1cc(=O)[nH]c(SCC(=O)Nc2ccc(Oc3ccccc3)cc2)n1 | -5%
23 | COc1cccc(C(N)=O)c1OC(=O)Cc1ccccc1F | -0.1%

Row | SMILES | inhibition
24 | Cc1c(C)n(C)c2ccc(C(=O)NCCCN3CCCCC3C)cc12 (stereo unspecified) | -11%
25 | O=C(NCCN1CCOCC1)C(=O)NCC1OCCCN1S(=O)(=O)c1ccc(F)cc1 (stereo unspecified) | -15.9%
26 | O=C(CNS(=O)(=O)c1cccc(Br)c1)NCC1CCCCC1 | 11.2%
27 | CCc1nn(CC(=O)NCCCN(C)C2CCCCC2)c(=O)c2cc3occc3n12 | 7.4%
28 | Cc1cc(NC(=O)C2CCCCC2)ncc1NC(=O)c1ccccn1 | 9%
29 | COc1ccc2c(c1)C(=NNC(=O)c1ccccn1)c1cc(OC)ccc1-2 | 99.3% (active)
30 | Cc1ccc2[nH]c(CN3CCN(C)C(CCO)C3)c(C)c2c1 (stereo unspecified) | -2.5%
31 | CCc1nnc(NC(=O)CCNC(=O)c2ccco2)s1 | -5.4%
32 | COc1cc(NC(=O)CN2C(=O)COc3ccc(S(=O)(=O)N4CCCCC4)cc32)cc(OC)c1 | -1.8%
33 | COc1ccc(OCC(O)CN(CC(O)COc2ccc(OC)cc2)c2cccc(O)c2)cc1 (stereo unspecified) | 3.9%
34 | O=C(c1cc(C2CC2)on1)N1CCCC(N2CCN(c3ccc(F)cc3)CC2)C1 (stereo unspecified) | 0.4%
35 | CC1CCN(CCNC(=O)C2CCCN(c3ncnc4c3nc3n4CCCCC3)C2)CC1 (stereo unspecified) | 7.1%
36 | CS(=O)(=O)/C(C#N)=C/c1cccn1S(=O)(=O)c1ccccc1 | -10.1%
37 | C=CCNC(=O)c1ccc(CN2CCC(Cc3ccccc3)CC2)cc1 | -11.1%
38 | CCC1CCCCN1CCCNC(=O)c1cn(C)c2ccc(S(=O)(=O)N3CCOCC3)cc2c1=O (stereo unspecified) | -9.8%
39 | COc1ccc(-c2csc3ncn(Cc4ccccc4)c(=O)c23)cc1 | -2.5%
40 | COc1ccc(-c2nnc(Nc3nc4c(OC)cccc4s3)o2)cc1 | 95.5% (active)
41 | Cc1cc(C)cc(N2CC(O)=C(c3nc4ccccc4c(=O)[nH]3)C2=N)c1 | 60.5% (active)
42 | CCCOc1ccc(Cn2c(=O)oc3ccc(C)cc32)cc1 | 7.7%
43 | CN(Cc1ccccc1)C(=O)COC(=O)COc1ccc(C#N)cc1 | -2.2%
44 | CCc1ccccc1S(=O)(=O)c1c(C)cc(C)nc1Cl | -1.3%
45 | CCC(=O)N1CCN(c2ccc(NC(=O)c3ccc(N4CCOCC4)c([N+](=O)[O-])c3)cc2)CC1 | -6.9%
46 | COC(=O)c1ccc(CNC(=O)C2CCC(=O)N(Cc3ccccn3)C2)cc1 (stereo unspecified) | -6%

Row | SMILES | inhibition
47 | O=C(CSc1nc(-c2ccc(F)cc2)nc2c1Cc1ccccc1O2)Nc1cccc(C(=O)O)c1 | 96.6% (active)
48 | Cc1ccc(NC(=O)C2CCN(S(=O)(=O)c3ccc4c(c3)NC(=O)CO4)CC2)cc1 | -0.8%
49 | C/C(=N\NC(=O)c1ccc(OC2OCCOC2Oc2ccc(C(=O)N/N=C(\C)c3ccncc3)cc2)cc1)c1ccncc1 (stereo unspecified) | 92.7% (active)
50 | CCCCN(CC)CCNC(=O)C1CCN(S(=O)(=O)c2cccc3nsnc23)CC1 | 8.4%
51 | Cn1c(SCC(=O)Nc2ccc(N3CCOCC3)cc2)nnc1-c1ccco1 | 1%
52 | COc1ccccc1CCNC(=O)c1cc(-c2ccncc2)nc2ccc(Br)cc12 | 70.1% (active)
53 | O=c1[nH]c(=O)c2nc3c4ccccc4c4ccccc4c3nc2[nH]1 | 80.4% (active)
54 | COc1ccccc1N1CCN(C2CCCN(C(=O)CCC(=O)N(C)C)C2)CC1 (stereo unspecified) | -13.2%
55 | CCOC(=O)c1ccc(NC(=O)CCS(=O)(=O)Cc2ccccc2)cc1 | 11.4%
56 | O=C(CN1CCN(c2ccc(O)cc2)CC1)N1CCc2ccccc21 | -16.5%
57 | C[C@@H]1NC(=O)N(c2ccc(F)cc2)C1=O | -6.6%
58 | CCN(CC)CCCNc1oc(-c2ccccc2[N+](=O)[O-])nc1C#N | 22.5%
59 | CCOc1ccc(NC(=O)CCC(=O)NNC(=O)c2ccccc2Cl)cc1 | 2%
60 | Cc1cc(C)c(S(=O)(=O)Nc2ccc(N(C)C)cc2)c(C)c1-n1cnnn1 | -1.2%
61 | Cc1cc(Cl)c2oc(C(=O)NC(C)c3ccncn3)c(C)c2c1 (stereo unspecified) | -5.8%
62 | CCn1c(SCC(=O)Nc2ccc(-c3nc4ccc(C)cc4s3)cc2)nnc1-c1ccccc1 | 88.3% (active)
63 | CC(C)(C)CN1CCN(Cc2c[nH]c3ccccc23)CC1CCO (stereo unspecified) | -9.5%
64 | COc1cccc(NC(=O)CCc2nc(-c3cccs3)no2)c1 | 11.2%
65 | Nc1c(C(=O)NC2CC2)sc2nc3c(c(-c4ccco4)c12)CC/C3=C/c1ccco1 | 11.4%
66 | CCOCCCNC(=O)c1cn(C)c2ccc(S(=O)(=O)N3CCCCC3)cc2c1=O | 12.7%
67 | c1ccc(NC2=NCCCS2)cc1 | -2.2%
68 | CCOc1cc(/C=N/NC(=O)c2ccc(-c3csc(Nc4ccc(C)cc4)n3)cc2)ccc1OCC(=O)O | 75.5% (active)
69 | COc1ccc(NC(=O)Cc2nnc(SCC(=O)NC3CCCC3)n2C)cc1 | -4.1%

Row | SMILES | inhibition
70 | COc1cc(NC(=O)CN2CCN(c3ccccn3)CC2)cc(OC)c1OC | 6%
71 | COc1cc(CCC(=O)NCc2ccc3c(c2)OCO3)cc(OC)c1OC | 0.3%
72 | CSc1nsc2nc(=O)c(/C=C3\C(C)=Nc4ccccc43)c(N)n12 | 7.5%
73 | CC(C)(C)NC(=O)N1CCN(c2ncccc2C(F)(F)F)CC1 | -1.3%
74 | COc1ccccc1C(=O)NNC(=O)CCN1C(=O)/C(=C\c2ccccc2)SC1=S | 38.1%
75 | COc1cccc(-c2nc(CS(=O)(=O)CC(=O)N3CCCCC3)c(C)o2)c1 | -1%
76 | Cc1oc(-c2ccc(Cl)cc2)nc1CS(=O)CC(=O)NCCN1CCCCCC1 (stereo unspecified) | -27.9%
77 | COc1cccc(C2NC(=O)CCC2[N+](=O)[O-])c1OC (stereo unspecified) | 3.9%
78 | CCN(CC)CCCNC(=O)c1ccc(CS(=O)(=O)c2ccccc2OC)o1 | -2.3%
79 | COc1cccc(N2CCN(c3ccc4nnc(CCC(=O)Nc5ccc(F)cc5F)n4n3)CC2)c1 | 6.6%
80 | CC1CCCC(C)N1/N=C/c1ccc(O)c(O)c1 (stereo unspecified) | 2.9%
81 | CCCN1C2CCCC1CC(NC(=O)NC13CC4CC(CC(C4)C1)C3)C2 (stereo unspecified) | 25.2%
82 | O=C(O)Cn1nc2c3c(cccc3c1=O)-c1ccccc1-2 | -3.4%
83 | Cn1c(=O)[nH]c(=O)c2c1[nH]c(=S)n2CCCc1ccccc1 | 2.5%
84 | COC(=O)C1CCN(Cc2c(C(=O)N3C[C@@H](C)O[C@@H](C)C3)nc3ccc(Cl)cn23)CC1 | 19%
85 | CC(=O)NCCc1nc2cc(NC(=O)c3ccc([N+](=O)[O-])cc3)ccc2n1C | -5.3%
86 | CC(=O)c1cccc(OCc2cc(C(=O)N3CC4C[C@@H]5CC3C[C@H](C4)C5)no2)c1 | 21.3%
87 | Cc1ccc2nc(NC(=O)C3CC3C)sc2c1 (stereo unspecified) | -7.4%
88 | O=C(Nc1ccc(C(=O)N2CCN(c3ccc(F)cc3)CC2)cc1)C1=CSCCO1 | 4.8%
89 | CCC1CCCCN1CCCNC(=O)C1CC(=O)N(CCc2ccccc2)C1 (stereo unspecified) | 20.9%
90 | O=C(O)c1ccc(N2C(=O)/C(=C/c3ccc(-c4ccc([N+](=O)[O-])cc4)o3)C=C2c2ccccc2)cc1 | 99% (active)
91 | O=S(=O)(NCCc1csc(-c2cccnc2)n1)c1ccc(F)cc1 | -3.7%
